Data as given in PubChem BioAssay.
Active and inactive are the calls of the source.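 Rule for the calls: active = thallium flux through the channel raised or lowered by more than 3 SD from vehicle-only wells, actives on both sides; inactive = the rest.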

How the values were obtained:
Assay in all cases: modulators of BK channel variants, profiling panel, selectivity assay, cell-based, U2OS BacMam, thallium flux, beta subunits (AID 1259406);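 note: initial slope of Thallos dye fluorescence rise after thallium is added; log ratio against the mean of 0.3% DMSO vehicle wells on the same plate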
F380Y = conditions: at 30 µM
F380Y/beta1 = conditions: at 30 µM
F380Y/beta2Delta = conditions: at 30 µM
F380Y/beta4 = conditions: at 30 µM
[1] = target: Calcium-activated potassium channel subunit alpha-1 (Homo sapiens) + Leucine-rich repeat-containing protein 26 (Homo sapiens) (UniProt Q12791+Q2I0M4); conditions: F380Y/Slo1WT/gamma1, at 30 µM
Calcium-activated potassium channel subunit alpha-1 (Homo sapiens) + Leucine-rich repeat-containing protein 26 (Homo sapiens), sequence (Q2I0M4 whole entry, looked up, one chain of several): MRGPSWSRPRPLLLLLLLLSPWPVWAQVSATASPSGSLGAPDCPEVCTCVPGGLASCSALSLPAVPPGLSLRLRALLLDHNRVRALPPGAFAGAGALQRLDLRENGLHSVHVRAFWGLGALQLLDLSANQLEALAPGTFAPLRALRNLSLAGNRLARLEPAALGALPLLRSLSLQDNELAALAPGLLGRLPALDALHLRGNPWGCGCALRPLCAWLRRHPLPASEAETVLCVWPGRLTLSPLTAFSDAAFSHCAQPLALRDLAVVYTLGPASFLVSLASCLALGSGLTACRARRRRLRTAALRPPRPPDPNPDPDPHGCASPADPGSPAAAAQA

R275C = conditions: at 30 µM
R275C/beta1 = conditions: at 30 µM
R275C/beta2Delta = conditions: at 30 µM
R275C/beta4 = conditions: at 30 µM
R275C/Slo1WT/beta2 = conditions: at 30 µM

Measured: log fold change Tl+ flux

O=C1C(=Cc2cc(-c3ccccc3)c(C(F)(F)F)s2)CSc2ccc(Cl)cc21
inactive: F380Y 0.00549 | F380Y/beta1 0.0168 | F380Y/beta2Delta 0.0287 | F380Y/beta4 -0.022 | [1] -0.0261 | R275C -0.00201 | R275C/beta1 -0.0099 | R275C/beta2Delta -0.0048 | R275C/beta4 0.0191 | R275C/Slo1WT/beta2 0.0572

Cn1cnc2cccc(F)c2c1=N
inactive: F380Y -0.0259 | F380Y/beta1 0.000586 | F380Y/beta2Delta -0.0156 | F380Y/beta4 0.0474 | [1] 0.038 | R275C 0.0169 | R275C/beta1 0.0241 | R275C/beta2Delta -0.00275 | R275C/beta4 0.00326 | R275C/Slo1WT/beta2 0.0172

CCCCCCCCCCCC(=O)N1CC(=O)NC(=O)C1
inactive: F380Y -0.0479 | F380Y/beta1 -0.037 | F380Y/beta2Delta -0.0133 | F380Y/beta4 -0.0202 | [1] 0.0655 | R275C -0.0151 | R275C/beta1 -0.0193 | R275C/beta2Delta 0.0154 | R275C/beta4 -0.0342 | R275C/Slo1WT/beta2 0.0104

COC(=O)c1sc(-c2ccc(Cl)cc2)cc1NC(=O)c1ccc2nsnc2c1
inactive: F380Y 0.0226 | F380Y/beta1 0.0354 | F380Y/beta2Delta 0.0206 | F380Y/beta4 0.0283 | [1] 0.00872 | R275C 0.0185 | R275C/beta1 -0.00968 | R275C/beta2Delta -0.0231 | R275C/beta4 -0.00956 | R275C/Slo1WT/beta2 0.0403

COc1cccc(C(=O)Nc2cc(F)c(Br)cc2F)c1
inactive: F380Y -0.0206 | F380Y/beta1 -0.0212 | F380Y/beta2Delta -0.00467 | F380Y/beta4 -0.0131 | [1] -0.0252 | R275C -0.0759 | R275C/beta1 -0.106 | R275C/beta2Delta -0.0756 | R275C/beta4 -0.0731 | R275C/Slo1WT/beta2 -0.0319

CCOC(=O)c1ccc(NC(=O)CCC(=O)O)cc1
inactive: F380Y -0.0468 | F380Y/beta1 -0.00176 | F380Y/beta2Delta -0.0505 | F380Y/beta4 0.0259 | [1] 0.0113 | R275C -0.00978 | R275C/beta1 -0.00901 | R275C/beta2Delta -0.0108 | R275C/beta4 -0.0046 | R275C/Slo1WT/beta2 0.0242

O=c1[nH]nc(N2CCSCC2)[nH]1
inactive: F380Y 0.00841 | F380Y/beta1 0.0329 | F380Y/beta2Delta -0.0177 | F380Y/beta4 0.0123 | [1] -0.0239 | R275C 0.0133 | R275C/beta1 0.000508 | R275C/beta2Delta -0.00725 | R275C/beta4 0.0241 | R275C/Slo1WT/beta2 0.014

O=C1c2cc(S(=O)(=O)O)ccc2CCC1S(=O)(=O)O (stereo not given)
inactive: F380Y 0.0577 | F380Y/beta4 0.0447 | [1] -0.0209 | R275C 0.0448 | R275C/beta1 0.0433 | R275C/beta4 0.0299 | R275C/Slo1WT/beta2 -0.0389
active: F380Y/beta1 0.132 | F380Y/beta2Delta 0.167 | R275C/beta2Delta 0.151

COc1cccc(C=NNC(=O)C2CCCN(C(=S)NNC3CC4C=CC3C4)CC2)c1O (stereo not given)
inactive: F380Y 0.0111 | F380Y/beta1 -0.0549 | F380Y/beta2Delta -0.0296 | F380Y/beta4 0.0197 | [1] 0.0309 | R275C -0.00837 | R275C/beta1 0.0189 | R275C/beta2Delta -0.0281 | R275C/beta4 -0.00446 | R275C/Slo1WT/beta2 0.00307

C1=CC=CC(C2C=CC=CC=C2)C=C1
inactive: F380Y 0.0519 | F380Y/beta1 0.0343 | F380Y/beta2Delta -0.0453 | F380Y/beta4 0.0315 | [1] -0.0568 | R275C -0.00176 | R275C/beta1 -0.00852 | R275C/beta2Delta -0.000831 | R275C/beta4 0.0377 | R275C/Slo1WT/beta2 -0.0164

Cc1nc2ccc(C(=O)O)cc2[nH]1
inactive: F380Y 0.0381 | F380Y/beta1 0.0177 | F380Y/beta2Delta 0.0131 | F380Y/beta4 0.0015 | [1] 0.0154 | R275C 0.0142 | R275C/beta1 0.0541 | R275C/beta2Delta 0.0118 | R275C/beta4 -0.00127 | R275C/Slo1WT/beta2 0.0354

CCCCCCCCCCCCSC(=S)NCC1CCCO1 (stereo not given)
inactive: F380Y 0.0353 | F380Y/beta1 0.0262 | F380Y/beta2Delta 0.0128 | F380Y/beta4 0.0306 | [1] 0.0128 | R275C -0.00711 | R275C/beta1 -0.0124 | R275C/beta2Delta 0.0322 | R275C/beta4 -0.00355 | R275C/Slo1WT/beta2 -0.00192

NC(=O)c1nnn(-c2ccc([N+](=O)[O-])cc2)c1-c1ccccc1
inactive: F380Y 0.0114 | F380Y/beta1 -0.0124 | F380Y/beta2Delta 0.0187 | F380Y/beta4 0.0444 | [1] 0.0451 | R275C -0.0124 | R275C/beta1 -0.0135 | R275C/beta2Delta 0.0277 | R275C/beta4 0.0182 | R275C/Slo1WT/beta2 -0.00577

COC(=O)c1cncc(Br)c1
inactive: F380Y -0.0118 | F380Y/beta1 0.012 | F380Y/beta2Delta 0.0106 | F380Y/beta4 -0.0443 | [1] -0.0357 | R275C -0.0441 | R275C/beta1 -0.0547 | R275C/beta2Delta -0.0215 | R275C/beta4 -0.021 | R275C/Slo1WT/beta2 -0.0413

CCOC(=O)C1CCC(C(=O)OCC)N1C(=O)Nc1ccc(Cl)cc1 (stereo not given)
inactive: F380Y 0.046 | F380Y/beta1 0.00842 | F380Y/beta2Delta 0.0313 | F380Y/beta4 -0.0525 | [1] -0.0039 | R275C 0.0639 | R275C/beta1 0.0271 | R275C/beta2Delta 0.0385 | R275C/beta4 0.0217 | R275C/Slo1WT/beta2 -0.00903

Cc1cc(C)n2nc(Sc3ncccc3[N+](=O)[O-])nc2n1
inactive: F380Y 0.0293 | F380Y/beta1 -0.0122 | F380Y/beta2Delta -0.0308 | F380Y/beta4 0.00857 | [1] 0.0468 | R275C 0.0175 | R275C/beta1 -0.025 | R275C/beta2Delta -0.00322 | R275C/beta4 0.00925 | R275C/Slo1WT/beta2 0.0318

CC1(C)CC(=O)N(c2cc(Cl)cc(Cl)c2)C(=O)C1
inactive: F380Y 0.0251 | F380Y/beta1 0.0345 | F380Y/beta2Delta 0.0195 | F380Y/beta4 -0.021 | [1] -0.00455 | R275C -0.0193 | R275C/beta1 0.025 | R275C/beta2Delta 0.032 | R275C/beta4 -0.0103 | R275C/Slo1WT/beta2 -0.0488

CC(C)(C)c1ccc(Oc2ccc(NC(=O)Nc3cccs3)cn2)cc1
active: F380Y -0.105 | F380Y/beta1 0.131
inactive: F380Y/beta2Delta -0.0118 | F380Y/beta4 0.0598 | [1] 0.0627 | R275C 0.0691 | R275C/beta1 0.0982 | R275C/beta2Delta 0.0026 | R275C/beta4 0.026 | R275C/Slo1WT/beta2 -0.00521

CC(=O)OCC(=O)C1(O)C(C)CC2C3CCC4CC(=O)C=CC4(C)C3C(O)CC21C (stereo not given)
inactive: F380Y 0.0723 | F380Y/beta1 -0.0034 | F380Y/beta2Delta -0.017 | F380Y/beta4 0.0362 | [1] -0.00155 | R275C 0.00844 | R275C/beta1 0.0348 | R275C/beta2Delta 0.0375 | R275C/beta4 0.0527 | R275C/Slo1WT/beta2 0.00132

Cc1ccc(S(=O)(=O)N2Cc3ccccc3C(C)CC23CCCCC3)cc1 (stereo not given)
active: F380Y/beta4 -0.175 | R275C -0.0799 | R275C/beta1 -0.119
inactive: F380Y -0.0732 | F380Y/beta1 -0.033 | F380Y/beta2Delta -0.0539 | [1] -0.0898 | R275C/beta2Delta -0.0411 | R275C/beta4 -0.0534 | R275C/Slo1WT/beta2 0.009

Cc1cc(CNCC(O)C(F)(F)F)no1 (stereo not given)
inactive: F380Y -0.0368 | F380Y/beta1 0.043 | F380Y/beta2Delta -0.0229 | F380Y/beta4 0.06 | [1] 0.018 | R275C 0.0241 | R275C/beta1 -0.0759 | R275C/beta2Delta -0.018 | R275C/beta4 0.0165 | R275C/Slo1WT/beta2 0.0726

NS(=O)(=O)c1cccc(NC(=O)c2cccnc2Oc2ccccc2)c1
inactive: F380Y -0.000714 | F380Y/beta1 0.008 | F380Y/beta2Delta 0.0103 | F380Y/beta4 -0.015 | [1] -0.0607 | R275C -0.0268 | R275C/beta1 -0.0191 | R275C/beta2Delta 0.01 | R275C/beta4 0.00433 | R275C/Slo1WT/beta2 -0.0182

CCc1ccc(C(=O)Nc2cccc(S(N)(=O)=O)c2)cc1
inactive: F380Y -0.0133 | F380Y/beta1 -0.00607 | F380Y/beta2Delta -0.0279 | F380Y/beta4 0.0112 | [1] 0.028 | R275C -0.00467 | R275C/beta1 -0.00416 | R275C/beta2Delta -0.0306 | R275C/beta4 0.0218 | R275C/Slo1WT/beta2 0.0201

Cc1nc(-c2ccc(S(=O)(=O)N3CCCN(c4ccc(C(F)(F)F)cn4)CC3)s2)cs1
active: F380Y/beta4 -0.105
inactive: F380Y 0.00624 | F380Y/beta1 -0.00592 | F380Y/beta2Delta -0.0273 | [1] 0.00148 | R275C -0.0736 | R275C/beta1 -0.0131 | R275C/beta2Delta -0.0332 | R275C/beta4 -0.00508 | R275C/Slo1WT/beta2 0.0123

CSc1nc(C=Nc2cccc(Cl)c2)c(O)n1Cc1cccc(Cl)c1
inactive: F380Y -0.00291 | F380Y/beta2Delta 0.0623 | F380Y/beta4 -0.0889 | [1] 0.0392 | R275C -0.03 | R275C/beta1 0.102 | R275C/Slo1WT/beta2 -0.0459
active: F380Y/beta1 0.208 | R275C/beta2Delta 0.137 | R275C/beta4 0.11

CC(c1ccccc1)n1c(SCc2cc(=O)oc3cc(O)ccc23)n[nH]c1=O (stereo not given)
active: R275C/beta2Delta 0.123 | R275C/beta4 0.102
inactive: F380Y -0.0609 | F380Y/beta1 0.00559 | F380Y/beta2Delta 0.0151 | F380Y/beta4 0.0558 | [1] 0.0977 | R275C 0.0366 | R275C/beta1 0.0338 | R275C/Slo1WT/beta2 -0.0189
